Compound in the assay: Nc1nc2c(ncn2[C@@H]2O[C@H](COP(=O)(O)OP(=O)(O)OP(=O)(O)O)[C@@H](O)[C@H]2O)c(=O)[nH]1 [guanosine triphosphate]
Briefly: NP40-soluble protein abundance relative to vehicle (solubility fold change) (ratio); higher = more soluble protein in presence of GTP. Here is the method:
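Solubility proteome profiling in Jurkat crude lysate. Lysate was treated with Mg-GTP (0.1-10 mM) for 10 min at room temperature and 3 min at 37 °C, then solubilised with 0.8% NP40 and benzonase, followed by ultracentrifugation. Proteins were quantified by TMT10 LC-MS/MS; the value is the NP40-soluble abundance relative to the NP40-processed vehicle, from 3 independent experiments.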

± gives the standard deviation of the averaged measurements. The full data set covers some 5,400 targets. This sample favours those with the largest changes.

Chain of UniProt Q9P2J5 (Q9P2J5 whole entry, looked up): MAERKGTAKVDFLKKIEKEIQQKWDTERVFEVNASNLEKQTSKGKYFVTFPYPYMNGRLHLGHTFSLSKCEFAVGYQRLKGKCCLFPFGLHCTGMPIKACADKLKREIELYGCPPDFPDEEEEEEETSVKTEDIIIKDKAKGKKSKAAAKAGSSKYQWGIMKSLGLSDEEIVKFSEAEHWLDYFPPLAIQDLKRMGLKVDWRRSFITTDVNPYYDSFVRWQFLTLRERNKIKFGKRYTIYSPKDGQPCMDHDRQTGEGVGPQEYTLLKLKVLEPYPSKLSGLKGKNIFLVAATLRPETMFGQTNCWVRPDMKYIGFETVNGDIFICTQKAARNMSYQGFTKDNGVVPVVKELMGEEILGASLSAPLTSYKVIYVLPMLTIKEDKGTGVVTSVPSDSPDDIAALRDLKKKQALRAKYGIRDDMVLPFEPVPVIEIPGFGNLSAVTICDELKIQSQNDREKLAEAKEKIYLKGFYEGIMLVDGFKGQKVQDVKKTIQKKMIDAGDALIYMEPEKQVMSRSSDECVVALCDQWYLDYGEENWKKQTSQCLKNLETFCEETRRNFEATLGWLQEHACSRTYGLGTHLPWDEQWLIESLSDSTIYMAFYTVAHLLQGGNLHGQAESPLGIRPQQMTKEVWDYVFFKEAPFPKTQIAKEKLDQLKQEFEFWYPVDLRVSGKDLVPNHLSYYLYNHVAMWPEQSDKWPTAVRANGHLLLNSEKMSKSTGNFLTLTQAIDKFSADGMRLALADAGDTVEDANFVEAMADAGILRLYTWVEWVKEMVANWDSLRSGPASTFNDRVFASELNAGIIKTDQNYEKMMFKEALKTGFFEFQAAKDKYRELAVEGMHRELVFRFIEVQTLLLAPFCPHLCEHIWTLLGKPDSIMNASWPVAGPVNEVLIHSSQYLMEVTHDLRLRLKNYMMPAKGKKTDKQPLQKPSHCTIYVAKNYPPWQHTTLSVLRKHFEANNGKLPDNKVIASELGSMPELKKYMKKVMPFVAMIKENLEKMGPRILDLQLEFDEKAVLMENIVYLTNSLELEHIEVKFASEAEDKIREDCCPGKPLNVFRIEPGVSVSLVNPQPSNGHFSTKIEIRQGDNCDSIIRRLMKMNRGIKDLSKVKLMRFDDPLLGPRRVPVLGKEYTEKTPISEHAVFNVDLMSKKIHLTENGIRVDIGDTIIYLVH
Chain of UniProt Q9BT73 (Q9BT73 whole entry): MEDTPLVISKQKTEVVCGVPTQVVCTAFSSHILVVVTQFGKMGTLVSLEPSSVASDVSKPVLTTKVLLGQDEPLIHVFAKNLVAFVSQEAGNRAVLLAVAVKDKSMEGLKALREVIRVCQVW
Chain of UniProt Q9NRX1 (Q9NRX1 whole entry): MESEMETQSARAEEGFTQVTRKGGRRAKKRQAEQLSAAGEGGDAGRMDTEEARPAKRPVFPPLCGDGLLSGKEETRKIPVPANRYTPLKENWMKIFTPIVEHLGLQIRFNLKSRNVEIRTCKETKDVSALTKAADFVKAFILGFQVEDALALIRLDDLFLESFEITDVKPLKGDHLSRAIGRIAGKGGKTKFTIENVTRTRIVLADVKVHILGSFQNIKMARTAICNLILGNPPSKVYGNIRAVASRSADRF
Chain of UniProt Q9UMX0 (Q9UMX0 whole entry): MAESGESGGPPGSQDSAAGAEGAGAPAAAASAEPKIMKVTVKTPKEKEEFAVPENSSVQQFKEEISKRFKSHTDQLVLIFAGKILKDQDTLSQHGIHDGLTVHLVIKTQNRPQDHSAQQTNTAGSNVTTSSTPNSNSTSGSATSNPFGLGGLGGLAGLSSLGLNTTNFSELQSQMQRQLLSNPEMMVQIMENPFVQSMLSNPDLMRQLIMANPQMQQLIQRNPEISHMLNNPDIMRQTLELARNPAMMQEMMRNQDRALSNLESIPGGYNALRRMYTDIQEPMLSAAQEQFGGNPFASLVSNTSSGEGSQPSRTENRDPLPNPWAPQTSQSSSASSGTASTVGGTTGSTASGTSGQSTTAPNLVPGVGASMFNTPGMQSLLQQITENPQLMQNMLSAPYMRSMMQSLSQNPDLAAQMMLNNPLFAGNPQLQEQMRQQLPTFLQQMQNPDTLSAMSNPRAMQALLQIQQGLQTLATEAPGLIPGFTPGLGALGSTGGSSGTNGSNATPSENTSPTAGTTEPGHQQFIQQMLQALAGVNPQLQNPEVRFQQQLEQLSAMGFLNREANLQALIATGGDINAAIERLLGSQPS
Chain of UniProt Q9Y2A7 (Q9Y2A7 whole entry): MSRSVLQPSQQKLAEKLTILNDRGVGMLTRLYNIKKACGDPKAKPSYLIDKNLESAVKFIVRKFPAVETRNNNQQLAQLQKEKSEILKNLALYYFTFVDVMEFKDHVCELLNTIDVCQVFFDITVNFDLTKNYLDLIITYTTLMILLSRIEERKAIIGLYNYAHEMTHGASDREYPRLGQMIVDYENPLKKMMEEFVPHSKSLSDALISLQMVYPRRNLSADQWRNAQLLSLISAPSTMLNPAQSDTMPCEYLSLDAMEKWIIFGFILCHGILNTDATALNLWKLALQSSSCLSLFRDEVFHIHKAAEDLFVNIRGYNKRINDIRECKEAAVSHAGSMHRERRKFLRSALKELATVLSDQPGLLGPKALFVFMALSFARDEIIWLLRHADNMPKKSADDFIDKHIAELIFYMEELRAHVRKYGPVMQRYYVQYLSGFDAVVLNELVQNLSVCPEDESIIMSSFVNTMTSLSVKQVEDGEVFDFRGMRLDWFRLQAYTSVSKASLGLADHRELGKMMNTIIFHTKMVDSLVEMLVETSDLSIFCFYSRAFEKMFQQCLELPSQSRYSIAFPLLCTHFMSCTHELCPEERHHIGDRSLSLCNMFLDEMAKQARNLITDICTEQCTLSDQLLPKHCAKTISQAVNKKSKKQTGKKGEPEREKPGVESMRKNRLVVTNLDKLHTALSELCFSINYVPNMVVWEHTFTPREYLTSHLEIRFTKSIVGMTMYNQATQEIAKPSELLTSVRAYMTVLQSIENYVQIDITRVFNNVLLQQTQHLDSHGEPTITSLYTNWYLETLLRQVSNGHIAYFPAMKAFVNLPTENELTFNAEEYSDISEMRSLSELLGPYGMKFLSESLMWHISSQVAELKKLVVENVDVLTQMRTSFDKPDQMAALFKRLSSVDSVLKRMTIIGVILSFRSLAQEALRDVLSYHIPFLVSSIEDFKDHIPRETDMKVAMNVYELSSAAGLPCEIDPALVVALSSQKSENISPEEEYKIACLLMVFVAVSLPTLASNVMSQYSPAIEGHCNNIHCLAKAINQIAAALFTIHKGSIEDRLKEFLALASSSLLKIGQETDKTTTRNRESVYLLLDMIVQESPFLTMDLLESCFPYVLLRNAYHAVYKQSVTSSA

In the case of LARS (UniProt Q9P2J5), the NP40-soluble protein abundance by setting is: (concentration: 0.1mM) 1.05 ± 0.078; (concentration: 0.5mM) 1.13 ± 0.15; (concentration: 1mM) 1.07 ± 0.18; (concentration: 2mM) 1.17 ± 0.26; (concentration: 4mM) 1.2 ± 0.26; (concentration: 6mM) 1.21 ± 0.28. The NP40-soluble protein abundance (concentration: 8mM) was found to be 1.16 ± 0.24 and the NP40-soluble protein abundance (concentration: 10mM) was 1.09 ± 0.23.

Turning to UniProt Q9Y2A7|Q9Y2A7-2, the NP40-soluble protein abundance stood at 0.9505 ± 0.0043 (concentration: 0.1mM); 1.002 ± 0.0081 (concentration: 0.5mM); 0.972 ± 0.055 (concentration: 1mM); 0.982 ± 0.015 (concentration: 2mM); 0.991 ± 0.034 (concentration: 4mM); 0.9641 ± 0.0054 (concentration: 6mM). In addition, the NP40-soluble protein abundance runs as follows: (concentration: 8mM) 1.02 ± 0.026; (concentration: 10mM) 0.973 ± 0.011.

Regarding UniProt Q9UMX0|Q9UMX0-2, the NP40-soluble protein abundance runs as follows: (concentration: 0.1mM) 0.999 ± 0.07; (concentration: 0.5mM) 0.998 ± 0.015; (concentration: 1mM) 1.09 ± 0.11; (concentration: 2mM) 1.02 ± 0.032; (concentration: 4mM) 1.012 ± 0.0015; (concentration: 6mM) 0.994 ± 0.039. In addition, the NP40-soluble protein abundance reads like this: (concentration: 8mM) 1.02 ± 0.053; (concentration: 10mM) 1.01 ± 0.039.

With PNO1 (UniProt Q9NRX1), the NP40-soluble protein abundance runs as follows: (concentration: 0.1mM) 1.04 ± 0.082; (concentration: 0.5mM) 1.09 ± 0.17; (concentration: 1mM) 1.14 ± 0.19; (concentration: 2mM) 1.15 ± 0.28; (concentration: 4mM) 1.09 ± 0.27; (concentration: 6mM) 1.09 ± 0.3. The NP40-soluble protein abundance reads like this: (concentration: 8mM) 1.15 ± 0.28; (concentration: 10mM) 1.15 ± 0.32.

For the target PSMG3 (UniProt Q9BT73), the NP40-soluble protein abundance (concentration: 0.1mM) stood at 1.03 ± 0.027; the NP40-soluble protein abundance (concentration: 0.5mM) amounted to 1.09 ± 0.083; the NP40-soluble protein abundance (concentration: 1mM) was found to be 1.09 ± 0.058; the NP40-soluble protein abundance (concentration: 2mM) was found to be 1.07 ± 0.042; the NP40-soluble protein abundance (concentration: 4mM) was 1.08 ± 0.054; the NP40-soluble protein abundance (concentration: 6mM) was 0.999 ± 0.087. Moreover, the NP40-soluble protein abundance is, setting by setting: (concentration: 8mM) 1.14 ± 0.087; (concentration: 10mM) 1.04 ± 0.042.

The values are drawn from the supplement of paper PMC6411743.
